A short description of assay [1]: Confirmation and Secondary Assay for Modulators of Hemoglobin Beta Chain Splicing at IVS2 705 locus (AID 930). Also: potency is read from the fitted curve at half-maximal effect.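 As to activation: HeLa cells stably expressing the EGFP-705 splicing reporter; series mostly up to about 46 µM; % of control where 0% means no effect.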 An outline of the steps:
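HeLa cells stably carrying EGFP interrupted by mutant beta-globin IVS2-705 intron (CMV-driven) were seeded at 500 cells/well, treated next day with compound for 2 days at 37C; corrected splicing restores EGFP, read as total peak GFP intensity per well.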

The nature of assay [2]: qHTS Assay for Identification of Small Molecule Agonists for Thrombopoietin (TPO) Signaling Pathway (AID 917). Also: potency is read from the fitted curve at half-maximal effect. In a few lines: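 Activators of TPO signaling were sought in murine Ba/F3 cells transfected with the human receptor, using a luciferase gene driven by the Glycoprotein IIb promoter; 24-hr compound exposure at 37 C alongside 26 pM TPO, in IL-3-free medium.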
Assay [3] has as its target Muscarinic acetylcholine receptor M1 (Rattus norvegicus) (UniProt P08482). The assay can be described thus: qHTS Assay for Antagonists of Acetylcholine Muscarinic M1 Receptor: Kinetic Measurement of Intracellular Calcium Response (AID 943). Also: nearly all actives have a fitted effect of over 75% in size. Also: potency is read from the fitted curve at half-maximal effect. In a few lines:
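CHO cells stably expressing rat M1 were loaded with no-wash Fluo-4 dye for 1 h at 37C, pre-incubated 10 min with compound, then challenged with EC80 carbachol (100 nM final); kinetic calcium read 4 min, peak/basal ratio.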

For assay [4], the target named is Pyruvate kinase (Leishmania mexicana) (UniProt Q27686). The assay can be described thus: qHTS Validation Assay for Inhibitors of Leishmania Mexicana Pyruvate Kinase (AID 945).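 Also: 0% = DMSO only neutral control wells.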 In a few lines: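 LmPYK E451W 0.2 nM; 0.5 mM PEP, 0.1 mM ADP, 7 mM MgCl2, 50 mM KCl, imidazole pH 7.2, 0.01% Tween 20, 0.05% BSA; 1 h RT; PKLight luminescence; DMSO-normalized.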
Chain of Pyruvate kinase (Leishmania mexicana) (Q27686 2-499 E452W): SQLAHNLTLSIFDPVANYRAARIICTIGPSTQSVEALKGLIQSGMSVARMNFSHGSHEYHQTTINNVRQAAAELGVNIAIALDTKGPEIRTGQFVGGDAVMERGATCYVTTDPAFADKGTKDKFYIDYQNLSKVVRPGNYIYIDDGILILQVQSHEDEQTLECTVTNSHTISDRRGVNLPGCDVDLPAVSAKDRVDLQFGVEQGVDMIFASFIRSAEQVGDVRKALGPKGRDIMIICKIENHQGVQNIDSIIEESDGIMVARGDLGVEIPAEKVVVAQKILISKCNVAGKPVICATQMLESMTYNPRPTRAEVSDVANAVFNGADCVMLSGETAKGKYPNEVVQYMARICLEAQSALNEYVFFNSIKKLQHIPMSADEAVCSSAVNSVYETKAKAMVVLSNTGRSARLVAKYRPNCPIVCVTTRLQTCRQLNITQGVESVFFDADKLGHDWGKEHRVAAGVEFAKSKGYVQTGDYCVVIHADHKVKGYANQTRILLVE
The target in assay [5] is Muscarinic acetylcholine receptor M1 (Rattus norvegicus) (UniProt P08482). As to the kind of experiment: qHTS Assay for Antagonists of Acetylcholine Muscarinic M1 Receptor: Measurement of IP-One Response (AID 944). Also: nearly all actives have a fitted effect of over 75% in size. Also: potency is read from the fitted curve at half-maximal effect. An outline of the steps:
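CHO cells expressing rat M1 receptor, recovered overnight, were pre-incubated 10 min with compound, then stimulated 30 min with carbachol at EC80 (200 nM) in LiCl-containing buffer, pH 7.4. IP1 accumulation was read by HTRF (620/665 nm).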

The nature of assay [6]: qHTS Assay for Identification of Small Molecule Antagonists for Thrombopoietin (TPO) Signaling Pathway (AID 918). Also: potency is read from the fitted curve at half-maximal effect; nearly all actives have a fitted effect of over 60% in size. The settings on record: TPO-dependent cell signaling reporter, antagonist mode. In a few lines:
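Murine Ba/F3 cells stably expressing human TPO receptor and a Glycoprotein IIb promoter–luciferase reporter were IL-3-starved overnight, treated with compounds plus TPO (26 pM final, its EC50) for 24 hrs at 37 C, then read by luminescence.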

A short description of assay [7]: qHTS Assay for Identification of Small Molecule Agonists for Hypoxia Response Element Signaling Pathway (AID 914; active = well fitted activation curve with a large enough effect in the signal ratio, with a control signal flat, not every such curve was filed as active; the % refers to the signal ratio; also: % of control where 0% means no effect). Conditions: ME-180 (cervical carcinoma) HRE-bla reporter, beta-lactamase ratio, CoCl2, 17 h; stronger effect = higher value. An outline of the steps:
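ME-180 cells carrying an HRE-driven beta-lactamase reporter were treated with compounds in a titration series plus an EC50 level of CoCl2 for 17 h at 37 degrees Celsius; CCF4 readout as the 460nm/530nm ratio gave AC50 values.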

Assay [8] is described as follows: MultiTox-Fluor Cytotoxicity Assay - LYMP1-001 - Live Cells (AID 947). Also: potency is read from the fitted curve at half-maximal effect.
The nature of assay [9]: Cell Viability - LYMP1-002 - Assay at 16 hr (AID 948). Also: potency is read from the fitted curve at half-maximal effect. In a few lines: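 LYMP1-002 human lymphoblastoid cells, 2500/well; 5 hr 37 C; cpd 16 hr 37 C; CellTiter-Glo 30 min RT; luminescence (ATP). Concentration-response, Hill-fit AC50. Pos ctrl tetraoctylammonium bromide.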

Inconclusive results are not listed. Activity calls are given as the source filed them. Unless noted, calls follow the shape of the dose curve; as a rule, active = well fitted curve in the direction sought with a large enough effect; inconclusive = small, poorly fitted or top-dose-only effect, or another doubt; inactive = no such curve, though single readings can be large; an effect the other way counts as inactive or inconclusive. Peptide text beside a SMILES is read from it.

Chain of Muscarinic acetylcholine receptor M1 (Rattus norvegicus) (P08482 whole entry, looked up): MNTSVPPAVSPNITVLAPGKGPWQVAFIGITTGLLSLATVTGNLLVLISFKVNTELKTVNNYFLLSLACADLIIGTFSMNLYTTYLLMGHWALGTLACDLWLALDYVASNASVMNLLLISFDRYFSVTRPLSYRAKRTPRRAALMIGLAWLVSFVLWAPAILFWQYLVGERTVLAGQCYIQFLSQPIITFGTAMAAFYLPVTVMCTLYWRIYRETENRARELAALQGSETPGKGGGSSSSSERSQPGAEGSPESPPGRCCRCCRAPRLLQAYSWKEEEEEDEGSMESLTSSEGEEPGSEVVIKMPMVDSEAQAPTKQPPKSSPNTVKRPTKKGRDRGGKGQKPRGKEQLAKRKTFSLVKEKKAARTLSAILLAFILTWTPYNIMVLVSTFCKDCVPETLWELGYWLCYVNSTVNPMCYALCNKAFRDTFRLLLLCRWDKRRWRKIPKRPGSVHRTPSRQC

As to `Nc1cc(C(Cl)=C(Cl)Cl)c(S(N)(=O)=O)cc1S(N)(=O)=O`, in assay [1], the Potency entry was “inactive”.
On to `COc1ccccc1N1CCN(CCN(C(=O)C2CCCCC2)c2ccccn2)CC1`, for which the Potency result in [2], in assay [3] and in [4] was “inactive” throughout.
In the case of `Cc1c(OCC(F)(F)F)ccnc1CS(=O)c1nc2ccccc2[nH]1` (stereo unspecified), the Potency entry in assay [2], in [1], in [5] and in assay [4] was “inactive” in each case.
Take `O=c1c(O)c(-c2cc(O)c(O)c(O)c2)oc2cc(O)cc(O)c12`: in assay [6], the Potency was 10 µM (active). Moreover, the Potency result in assay [3], in assay [5] and in assay [4] was “inactive” throughout.
Turning to `Cc1nc2n(c(=O)c1CCN1CCC(c3noc4cc(F)ccc34)CC1)CCCC2`, the Potency entry in assay [2] and in [4] was “inactive” each time.
In the case of `NNc1nncc2ccccc12`, in [2], the Potency was 0.0398 µM (active). Besides, the Potency result in assay [1] is “inactive”.
For the compound `Nc1nc(OCc2ccccc2)c2[nH]cnc2n1`, the Potency result in assay [2], in assay [3], in assay [5] and in assay [4] was “inactive” in each case.
Take `O=Nc1c(-c2c(O)[nH]c3cc(Br)ccc23)[nH]c2ccccc12`: the Potency in assay [2] is 0.251 µM (active); in [3], 0.1 µM (active); in assay [5] it was 14.1 µM (active).
Take `CN1C(C(=O)Nc2ccccn2)=C(O)c2sccc2S1(=O)=O`: the activation in [7] was -9.7% (inactive). Further, in [1], the Potency entry is “inactive”.
For the compound `NCCCCNCCCN`, in [6], the Potency is 6.31 µM (active). The Potency entry in assay [1], in assay [3] and in assay [4] was “inactive” throughout.
As to `O=C(O)c1cccnc1Nc1cccc(C(F)(F)F)c1`, the Potency result in assay [2], in assay [1] and in assay [4] was “inactive” each time.
As for `O=C(NC(Cc1cc(=O)[nH]c2ccccc12)C(=O)O)c1ccc(Cl)cc1` (stereo unspecified), in assay [1], the Potency result is “inactive”.
In the case of `O=C(CCc1ccc(O)cc1)c1c(O)cc(O)cc1O`, the Potency result in assay [2], in assay [1], in [3], in assay [5] and in assay [4] was “inactive” in each case.
Consider `CCCCC(CC)COC(=O)C(C#N)=C(c1ccccc1)c1ccccc1` (stereo unspecified), for which the Potency entry in assay [8] and in assay [9] was “inactive” in each case.
Consider `CC1(C)C(=O)N(CCN2CCC(C(=O)c3ccc(F)cc3)CC2)c2ccccc21`, for which the Potency entry in assay [4] is “inactive”.
Turning to `Nc1ccc(S(N)(=O)=O)cc1`, the Potency result in assay [1], in assay [8] and in [9] was “inactive” throughout.
On to `O=C1NC(=O)C(c2ccccc2[N+](=O)[O-])=C1Nc1ccc(O)c(Cl)c1`, for which the Potency result in [3] and in assay [4] was “inactive” each time.
`Cc1cc2cc3c(C)cc(=O)oc3c(C)c2o1`: the Potency result in assay [1] was “inactive”.
Take `O=c1ccc2ccc(O)c(O)c2o1`: the Potency result in assay [3] and in [4] was “inactive” in each case.
For `COc1c2occc2cc2ccc(=O)oc12`, the Potency result in assay [1], in assay [8] and in [9] was “inactive” each time.
For the compound `S=c1nc[nH]c2nc[nH]c12`, the Potency in assay [1] was 6.31 µM (active).
Turning to `CC1Cc2ccccc2N1NC(=O)c1ccc(Cl)c(S(N)(=O)=O)c1` (stereo unspecified), the Potency result in assay [1] was “inactive”.
Turning to `CCc1nc(N)nc(N)c1-c1ccc(Cl)cc1`, the Potency entry in assay [1], in assay [8] and in [9] was “inactive” each time.
`Cc1ccc(C)c(OCCCC(C)(C)C(=O)O)c1`: the Potency result in assay [1], in assay [8] and in assay [9] was “inactive” each time.
For `CC(=O)Nc1ccc(O)cc1`, the Potency entry in [8] and in assay [9] was “inactive” each time.
In the case of `CC(=O)N1CCN(c2ccc(OC[C@H]3CO[C@](Cn4ccnc4)(c4ccc(Cl)cc4Cl)O3)cc2)CC1`, in [4], the Potency result is “inactive”.
Consider `Cc1cc(O)c2c(c1)C(=O)c1cc(O)cc(O)c1C2=O`, for which the Potency entry in assay [3], in [5], in assay [4] and in assay [9] was “inactive” in each case.
On to `CCN(CCO)CCCC(C)Nc1ccnc2cc(Cl)ccc12` (stereo unspecified), for which, in assay [1], the Potency entry is “inactive”.
Turning to `CN(C)c1ccc2nc3ccc(=[N+](C)C)cc-3sc2c1`, the Potency in assay [8] is 10 µM (active); in assay [9] it was 12.6 µM (active).
In the case of `CN1CCC(=C2c3ccccc3CCc3sccc32)CC1`, the Potency entry in [1] is “inactive”.
As for `O=C(c1ccccc1)c1ccc2n1CCC2C(=O)O` (stereo unspecified), in assay [1], the Potency entry was “inactive”.
In the case of `Cc1cc2c(s1)Nc1ccccc1N=C2N1CCN(C)CC1`, the Potency result in assay [1] was “inactive”.
`CCCc1cc(=O)[nH]c(=S)[nH]1`: the Potency result in assay [1], in assay [8] and in assay [9] was “inactive” throughout.
Consider `O=C1c2ccccc2-c2n[nH]c3cccc1c23`, for which the Potency entry in [3], in assay [5] and in assay [4] was “inactive” in each case.
`Cc1cc(C2CCCCC2)n(O)c(=O)c1`: the Potency entry in [1] was “inactive”.
As for `CS(=O)(=O)OCCCCOS(C)(=O)=O`, the Potency result in [1], in [8] and in assay [9] was “inactive” throughout.
On to `CC(C)c1ccc2c(c1)c(SC(C)(C)C)c(CC(C)(C)C(=O)O)n2Cc1ccc(Cl)cc1`, for which the Potency entry in assay [5] and in assay [4] was “inactive” each time.
Consider `Oc1ccc(-c2nc(-c3ccc(F)cc3)c(-c3ccncc3)[nH]2)cc1`, for which the Potency entry in assay [3], in assay [5] and in [4] was “inactive” throughout.
As for `Nc1nc(Cl)nc2c1ncn2[C@H]1C[C@H](O)[C@@H](CO)O1`, in assay [1], the Potency result was “inactive”.
Same read-out and setting: the result for `Cc1ccc(S(=O)(=O)NC(=O)NN2CC3CCCC3C2)cc1` (stereo unspecified) reads “inactive”.
In the case of `COC(=O)[C@H](Cc1ccccc1)NC(=O)[C@@H](N)CC(=O)O` (H-Asp-Phe-OMe), the Potency result in assay [8] and in assay [9] was “inactive” each time.
In the case of `O=c1oc2cc(O)ccc2s1`, the Potency entry in [1] is “inactive”.
Turning to `O=c1c(O)c(-c2ccc(O)cc2O)oc2cc(O)cc(O)c12`, the Potency entry in assay [1], in assay [5] and in [4] was “inactive” throughout.

For the origin of these results see PubChem BioAssay (NCATS).
